Screens deposited in PubChem BioAssay by National Center for Advancing Translational Sciences (NCATS).
In the library only some 9.3% were active in any assay of this set; here they are far more common.
HCMV antiviral: qHTS Assay for inhibitors of the human cytomegalovirus (HCMV) | activity change, negative = inhibition, % at 57.5 µM | AID 1259415, 2018 | 4.5% of 410,000 active | HFF cells, HCMV-luciferase reporter, 72 h; hits give low values; in the data active = activity change below about -60%; inconclusive = no clear call, values can overlap the other calls; inactive = above about -39%
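Human foreskin fibroblasts infected with luciferase-reporter HCMV at MOI 1 PFU/cell, compounds at two doses. Luciferase measured 72 h post infection; normalized to buffer-only basal and Salinomycin (10uM) controls.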
FMDV antiviral: High Throughput Screening for Foot and Mouth Disease Virus Antivirals; 1.2% of 410,000 active; Potency, µM (top dose mostly 57.9 µM), without a hit: at the top dose activity change, negative = inhibition, actives largely listed as inhibitors; FMDV antiviral cell-based qHTS; AID 1159524, 2015; calls by dose curve; tested in HEK293T cells; also: read-out not given here; potency is read from the fitted curve at half-maximal effect; nearly all actives have a fitted effect of over 45% in size
HCV inhibitor: qHTS Assay for Inhibitors of Hepatitis C Virus (HCV) | Potency, µM (series often up to 41.8 µM), inactives show top-dose activity change, negative = inhibition, hits mostly inhibitors | Huh7.5.1 HCVcc-Cre infection, luciferase reporter, 44 h | 3.4% of 340,000 active; also: potency is read from the fitted curve at half-maximal effect
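Compounds are dispensed onto cells plated 4 h earlier at 1,000 per well, with HCVcc-Cre virus (about 0.5 moi) added next. Following 44 h of culture, luminescent signal is measured for 15 sec after 15 min with substrate at room temperature.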
Vaccinia Venus: qHTS for Stage-Specific Inhibitors of Vaccinia Orthopoxvirus: Venus Reporter Primary qHTS | Vaccinia virus Venus reporter expression, fluorescence | Potency, µM (doses to about 36.5 µM), for the others: top-dose activity change, negative = inhibition, most hits filed as inhibitors | 0.46% of 330,000 active | AID 720580, 2013; calls by dose curve; tested in A549 cells; also: potency is read from the fitted curve at half-maximal effect; nearly all actives have a fitted effect of over 30% in size
Sm TGR inh: qHTS Assay for the Inhibitors of Schistosoma Mansoni Peroxiredoxins | Schistosoma mansoni thioredoxin glutathione reductase (TGR), Q962Y6 | purified TGR, DTNB reduction, TNB absorbance 405 nm | Potency, µM (titrated, usually from 114 µM), without a hit: top-dose activity change, negative = inhibition, most hits filed as inhibitors | 3% of 360,000 active | AID 485364, 2010; also: potency is read from the fitted curve at half-maximal effect; nearly all actives have a fitted effect of over 60% in size
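TGR 20 nM + NADPH 100 uM (dispensed conc.), cpd preinc 15 min RT; start with NADPH (500 uM addition) then DTNB (15 mM addition). Kinetic TNB absorbance, 405 nm filter. Four-parameter Hill fit across titration.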
VACV mCherry inh: qHTS for Stage-Specific Inhibitors of Vaccinia Orthopoxvirus: mCherry Reporter Primary qHTS; Vaccinia virus mCherry reporter infection, fluorescence; Potency, µM (doses to about 36.5 µM), for inactives: top-dose activity change, negative = inhibition, actives largely listed as inhibitors; 0.63% of 310,000 active; calls by dose curve; tested in A549 cells; also: potency is read from the fitted curve at half-maximal effect; nearly all actives have a fitted effect of over 35% in size
Active calls of the source: *; i = inactive; ? = inconclusive; . = not tested or not shown. Unless noted, calls follow the shape of the dose curve; as a rule, active = well fitted curve in the direction sought with a large enough effect; inconclusive = small, poorly fitted or top-dose-only effect, or another doubt; inactive = no such curve, though single readings can be large; an effect the other way counts as inactive or inconclusive. % is scaled to controls: 0 for no effect and ±100 for the full control effect.

SMILES | HCMV antiviral | FMDV antiviral | HCV inhibitor | Vaccinia Venus | Sm TGR inh | VACV mCherry inh
Cc1cc(C)cc(NC(=O)c2ccccc2CC[N+](=O)[O-])c1 | -5 | 0% | ? | -4% | 40µM* | .
CCC(C)NC(=O)CSc1nc2ccccc2c(=O)n1Cc1ccc(OC)cc1 (configuration not stated) | -29 | 0% | -23% | . | 1% | .
O=C(CSc1nnc(-c2cnccn2)n1Cc1ccco1)Nc1ccc(Br)cc1 | -2 | 0% | -5% | -9% | ? | .
CC1(C(=O)NCc2ccccc2)CCC(=O)N1CCCn1ccnc1 (configuration not stated) | -99* | -9% | . | 0% | . | i
CCC(C(=O)NCc1ccco1)N(C(=O)CNS(=O)(=O)c1ccc(F)cc1)c1ccccc1F (configuration not stated) | -17 | 26% | -28% | -8% | 45µM* | -20%
Cc1ccc(CN2CCC(CNC(=O)c3ccc(NC(=O)C4=CSCCO4)cc3)CC2)cc1 | -34 | 0% | 13µM* | . | -12% | .
COC(=O)c1c(NC(=O)COC(=O)CNC(=O)c2cccc(OC(F)F)c2)sc(C)c1C | 0 | -23% | . | -20% | . | -9%
O=C(c1ccccc1NS(=O)(=O)c1cccc([N+](=O)[O-])c1)N1CCCC1 | -79* | 5% | . | -17% | -26% | -7%
Cc1cc(NC(=O)c2cc(-c3cccc(OCC(C)C)c3)nc3ccccc23)no1 | -5 | 0% | 13µM* | . | -17% | .
O=S(=O)(c1ccc(NC(=S)N/N=C/c2ccc(O)c(O)c2)cc1)N1CCOCC1 | 9 | -9% | 1% | -18% | -12% | -14%
CN1CCN(S(=O)(=O)c2ccc(SCCOc3ccccc3)nc2)CC1 | 29 | -20% | -19% | -11% | -9% | -14%
COc1ccc(Cl)cc1NC(=O)CN1CCC(n2nnc3cc(C)ccc32)CC1 | ? | ? | 5µM* | -18% | -10% | -15%
CC(=O)Nc1nc(N2C(=O)c3ccccc3C2=O)n(-c2ccccc2)n1 | 10 | -7% | 6% | . | 14% | .
Cc1cc(NS(=O)(=O)c2ccc(NC(=S)NC(=O)c3cccc(S(=O)(=O)N(C)C)c3)cc2)no1 | -21 | 5% | 4% | -12% | 35µM* | i
CCCCN(CC)C(=O)Cn1c(=O)n(-c2ccc(OCC)cc2)c(=O)c2c3c(sc21)CCCC3 | -9 | -20% | . | -7% | -7% | -16%
NS(=O)(=O)c1ccc(N2N=C(c3ccccc3)CC2c2ccccc2Cl)cc1 (configuration not stated) | ? | -25% | 32µM* | ? | . | ?
CC(C)Oc1cc(C(=O)N2CCC(N3CCCCC3)CC2)ccc1Nc1nnc(Cl)c(Nc2ccccc2S(C)(=O)=O)n1 | . | -10% | -20% | -17% | . | -23%
COc1ccccc1C(=O)C1CCCN(C(=O)c2ccccc2C(C)=O)C1 (configuration not stated) | 59 | 0% | 2% | . | -9% | .
O=C1NCCCC2c3c(cc(Br)c(O)c3Br)OC12N1CCOCC1 (configuration not stated) | -14 | 23% | 9% | . | 40µM* | .
c1cncc(CNc2ncnc3ccc(-c4ccco4)cc23)c1 | . | . | . | . | 8.9µM* | .
COC(=O)CN1C(=O)C(O)(CC(=O)c2ccc(F)cc2)c2ccccc21 (configuration not stated) | -1 | -12% | . | -2% | -4% | i
CCCCCCC(=O)Nc1ccc(S(=O)(=O)Nc2onc(C)c2C)cc1 | 2 | -6% | 17% | . | . | .
